# Results reported in PubChem BioAssay (NCATS).
# Records with an inconclusive call do not appear. A call without a number means that no potency is given here. The source made the active and inactive calls. Unless noted, the call rests on the fitted dose curve.
# How the values were obtained:
# [1] = qHTS for Inhibitors of the Functional Ribonucleoprotein Complex (vRNP) of Lassa (LASV) Arenavirus: LASV Primary Screen - GLuc reporter signal (AID 1347082; calls by dose curve; tested in HEK293 reporter line; further: nearly all actives have a fitted effect of over 60% in size; further: potency means the concentration at half of the fitted maximal effect)
# [2] = target: Nucleoprotein (Lymphocytic choriomeningitis virus (strain Armstrong)) (UniProt P09992); test: qHTS for Inhibitors of the Functional Ribonucleoprotein Complex (vRNP) of Lymphocytic Choriomeningitis Arenaviruses (LCMV): LCMV Primary Screen - GLuc reporter signal (AID 1347086); further: nearly all actives have a fitted effect of over 70% in size; further: potency means the concentration at half of the fitted maximal effect
# [3] = Primary qHTS for inhibitors of SARS-S pseudo-typed particle cell entry (AID 1479145); further: nearly all actives have a fitted effect of over 45% in size
# [4] = Primary qHTS for Huh7 cytotoxicity: counterscreen for inhibitors of MERS-S pseudotyped particle cell entry (AID 1479147); details: outcome: dose series up to 57.1 µM unless noted
# [5] = Primary qHTS for Vero E6 cytotoxicity: counterscreen for inhibitors of SARS-S pseudo-typed particle cell entry (AID 1479150); details: outcome: dose series up to 57.1 µM unless noted
# [6] = Cytotoxicity counterscreen for inhibitors of SARS-CoV-2 cell entry (AID 1645845); further: nearly all actives have a fitted effect of over 50% in size
# In short: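 Expi293F/hACE2 cells seeded overnight; cpd pin-transferred in DMSO, 1 h preincubation, + media, 48 h 37 C 5% CO2; ATPLite 1step luminescence; normalized to cells and no cells.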
# [7] = Primary qHTS to identify inhibitors of SARS-CoV-2 cell entry (AID 1645846); details: activity change, negative = inhibition: at 57.1 µM (top of the series) unless noted; further: nearly all actives have a fitted effect of over 45% in size; further: potency means the concentration at half of the fitted maximal effect
# In short: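 HEK293 cells stably expressing human ACE2, pre-treated 1 h with compound, then infected with MLV particles pseudotyped with Wuhan-Hu-1 spike (C-terminal 19-aa truncation). Luciferase luminescence after 48 h at 37 °C, normalised to spike PP and bald PP.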
# [8] = target: Nuclear receptor subfamily 1 group I member 3 (Homo sapiens) (UniProt Q14994); test: Primary qHTS for antagonist of constitutive androstane receptor (CAR) against the NCATS DSHEA and TCM libraries (AID 1794836; active means well fitted curve in the direction sought with a large enough effect; an effect the other way counts as inactive or inconclusive)
# In short: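 HepG2 cells stably carrying hCAR and a CYP2B6 luciferase reporter (2,500 cells/well) attached for 5 h, then received compounds with 48 uM CITCO for 24 h at 37C. ONE-Glo luminescence read antagonism; CellTiter-Fluor (405/540 nm) gave viability.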
# [9] = Confirmatory qHTS for VERO E6 Cytotoxicity Assay: Counterscreen for SARS-CoV-2 CPE Assay (AID 1508605); further: nearly all actives have a fitted effect of over 60% in size
# [10] = target: Alpha-galactosidase (Coffea arabica) (UniProt Q42656); test: Counterscreen for Glucocerebrosidase Inhibitors: qHTS Assay for Coffee Bean alpha-Galactosidase at pH 4.5 (AID 957; active means well fitted curve in the direction sought with a large enough effect; an effect the other way counts as inactive or inconclusive)
# In short: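 Coffee bean enzyme (2 nM) with 80 uM 4-methylumbelliferyl alpha-D-galactopyranoside in 50 mM citric acid, 0.005% Tween-20, pH 4.5, 20 min at room temperature; compounds 0.7 nM–77 uM. Stopped at pH 10, fluorescence 365/440 nm; AC50 from Hill fits.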
# [11] = target: Alpha-galactosidase (Coffea arabica) (UniProt Q42656); test: Counterscreen for Glucocerebrosidase Inhibitors: qHTS Assay for Coffee Bean alpha-Galactosidase at pH 5.9 (AID 998; active means well fitted curve in the direction sought with a large enough effect; an effect the other way counts as inactive or inconclusive)
# In short: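 Green coffee bean enzyme (2 nM final) was incubated with compounds (0.7 nM–77 uM) and 4-methylumbelliferyl alpha-D-galactopyranoside (80 uM) in citrate buffer pH 5.9, 20 min at room temperature. High-pH stop; fluorescence 365/440 nm; AC50 from Hill fits.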
# [12] = Validation screen for inhibitors of Lassa infection (AID 463096)
# [13] = Inducers of the Endoplasmic Reticulum Stress Response (ERSR) in human glioma: Validation (AID 504836; active means well fitted curve in the direction sought with a large enough effect; an effect the other way counts as inactive or inconclusive)
# In short: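 Stably transfected U87-MG human glioma cells carrying a GRP78-based luminescent sensor were seeded at 1000 cells/well, pin-dosed with compounds and incubated 16 h. Luciferase reagent was then added, and end-point luminescence was read after 10 min at room temperature.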
# [14] = Primary qHTS for inhibitors of MERS-S pseudo-typed particle cell entry (AID 1479149); further: nearly all actives have a fitted effect of over 60% in size
# [15] = qHTS profiling of the MIPE4 collection as inhibitors of Plasmodium falciparum (3D7) proliferation (AID 743344; call rule not given here); details: P. falciparum 3D7 in erythrocytes, SYBR Green DNA fluorescence, 72 h; at 28.5 µM (top of the series) unless noted
# In short: (§1)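 Erythrocytes infected with P. falciparum (0.3% parasitemia, 2.5% hematocrit) incubated with compounds 72 h at 37 C, 5% CO2. Lysis with saponin/Triton buffer containing SYBR Green I, overnight at room temperature in the dark; DNA fluorescence (485/535 nm) normalised to 0.29 uM artemisinin and DMSO.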
# [16] = qHTS profiling of the MIPE4 collection as inhibitors of Plasmodium falciparum (DD2) proliferation (Rep 2) (AID 743346; call rule not given here); details: P. falciparum Dd2 in erythrocytes, SYBR Green DNA, 72 h; at 28.5 µM (top of the series) unless noted
# In short: as §1
# [17] = target: Rap guanine nucleotide exchange factor 3 (Homo sapiens) (UniProt O95398); test: Confirmatory qHTS for agonist of cAMP-regulated guanine nucleotide exchange factor 3 (EPAC1) (AID 1645881; active means well fitted curve in the direction sought with a large enough effect; an effect the other way counts as inactive or inconclusive;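 further: EPAC1 catalysed release of BODIPY-GDP from Rap1B seen as fluorescence loss; nearly all actives have a fitted effect of over 75% in size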)
# [18] = target: Rap guanine nucleotide exchange factor 4 (Homo sapiens) (UniProt Q8WZA2); test: Confirmatory qHTS for agonist of cAMP-regulated guanine nucleotide exchange factor 4 (EPAC2) (AID 1645884; active means well fitted curve in the direction sought with a large enough effect; an effect the other way counts as inactive or inconclusive;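 further: nucleotide exchange releases bodipy-GDP from Rap1 and this lowers its fluorescence; nearly all actives have a fitted effect of over 65% in size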)
# [19] = target: Rap guanine nucleotide exchange factor 4 (Homo sapiens) (UniProt Q8WZA2); test: Confirmatory qHTS for antagonist of cAMP-regulated guanine nucleotide exchange factor 4 (EPAC2) (AID 1645885; active means well fitted curve in the direction sought with a large enough effect; an effect the other way counts as inactive or inconclusive; further: nearly all actives have a fitted effect of over 25% in size)
# [20] = target: Rap guanine nucleotide exchange factor 3 (Homo sapiens) (UniProt O95398); test: Counterscreen qHTS for antagonist of cAMP-regulated guanine nucleotide exchange factor 3 (EPAC1) (AID 1645888; active means well fitted curve in the direction sought with a large enough effect; an effect the other way counts as inactive or inconclusive;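 further: fluorescence loss as bound BODIPY-GDP is released from Rap1B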)
# In short: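 Measured: fluorescence of BODIPY-GDP bound to Rap1B, which falls as exchange proceeds. Conditions include 50 uM competing GDP, 5 and 30 min reads, and a later cAMP challenge for antagonist detection.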
# [21] = qHTS for Inhibitors of the Functional Ribonucleoprotein Complex (vRNP) of Lassa (LASV) Arenavirus: Viability assay - alamar blue signal for LASV Primary Screen (AID 1347083; calls by dose curve; tested in HEK293 reporter line; further: nearly all actives have a fitted effect of over 80% in size; further: potency means the concentration at half of the fitted maximal effect)
# [22] = qHTS for Inhibitors of the Functional Ribonucleoprotein Complex (vRNP) of Lymphocytic Choriomeningitis Arenaviruses (LCMV): Viability assay - alamar blue signal for LCMV Primary Screen (AID 1347085; calls by dose curve; tested in HEK293 reporter line; further: nearly all actives have a fitted effect of over 80% in size; further: potency means the concentration at half of the fitted maximal effect)
# Nucleoprotein (Lymphocytic choriomeningitis virus (strain Armstrong)), sequence (P09992 whole entry, looked up): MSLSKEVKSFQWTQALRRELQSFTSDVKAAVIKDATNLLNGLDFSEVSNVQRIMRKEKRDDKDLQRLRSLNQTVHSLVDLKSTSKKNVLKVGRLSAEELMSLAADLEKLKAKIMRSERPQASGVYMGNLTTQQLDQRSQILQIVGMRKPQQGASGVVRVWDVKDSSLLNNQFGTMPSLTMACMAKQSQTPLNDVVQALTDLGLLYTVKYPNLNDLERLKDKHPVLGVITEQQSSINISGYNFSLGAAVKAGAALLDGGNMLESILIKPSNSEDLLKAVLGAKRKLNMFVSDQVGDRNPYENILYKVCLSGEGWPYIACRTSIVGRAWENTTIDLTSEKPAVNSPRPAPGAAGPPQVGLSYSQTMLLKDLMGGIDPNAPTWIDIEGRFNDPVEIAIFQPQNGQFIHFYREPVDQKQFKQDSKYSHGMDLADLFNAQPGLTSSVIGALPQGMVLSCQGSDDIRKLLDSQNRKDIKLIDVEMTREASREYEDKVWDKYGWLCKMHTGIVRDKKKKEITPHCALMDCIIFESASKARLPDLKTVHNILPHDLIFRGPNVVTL
# Alpha-galactosidase (Coffea arabica), sequence (Q42656 whole entry, looked up): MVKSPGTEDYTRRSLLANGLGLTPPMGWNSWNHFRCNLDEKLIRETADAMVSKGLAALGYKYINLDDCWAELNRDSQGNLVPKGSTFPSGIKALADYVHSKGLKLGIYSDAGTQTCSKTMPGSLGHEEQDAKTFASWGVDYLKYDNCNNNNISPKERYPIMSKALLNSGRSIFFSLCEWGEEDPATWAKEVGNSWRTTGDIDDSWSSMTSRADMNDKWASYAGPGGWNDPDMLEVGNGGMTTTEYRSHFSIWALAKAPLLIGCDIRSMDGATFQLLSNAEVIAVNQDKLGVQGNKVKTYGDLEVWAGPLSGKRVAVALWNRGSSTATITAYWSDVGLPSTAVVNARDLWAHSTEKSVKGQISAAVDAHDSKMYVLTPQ
# Rap guanine nucleotide exchange factor 4 (Homo sapiens), sequence (Q8WZA2 whole entry, looked up): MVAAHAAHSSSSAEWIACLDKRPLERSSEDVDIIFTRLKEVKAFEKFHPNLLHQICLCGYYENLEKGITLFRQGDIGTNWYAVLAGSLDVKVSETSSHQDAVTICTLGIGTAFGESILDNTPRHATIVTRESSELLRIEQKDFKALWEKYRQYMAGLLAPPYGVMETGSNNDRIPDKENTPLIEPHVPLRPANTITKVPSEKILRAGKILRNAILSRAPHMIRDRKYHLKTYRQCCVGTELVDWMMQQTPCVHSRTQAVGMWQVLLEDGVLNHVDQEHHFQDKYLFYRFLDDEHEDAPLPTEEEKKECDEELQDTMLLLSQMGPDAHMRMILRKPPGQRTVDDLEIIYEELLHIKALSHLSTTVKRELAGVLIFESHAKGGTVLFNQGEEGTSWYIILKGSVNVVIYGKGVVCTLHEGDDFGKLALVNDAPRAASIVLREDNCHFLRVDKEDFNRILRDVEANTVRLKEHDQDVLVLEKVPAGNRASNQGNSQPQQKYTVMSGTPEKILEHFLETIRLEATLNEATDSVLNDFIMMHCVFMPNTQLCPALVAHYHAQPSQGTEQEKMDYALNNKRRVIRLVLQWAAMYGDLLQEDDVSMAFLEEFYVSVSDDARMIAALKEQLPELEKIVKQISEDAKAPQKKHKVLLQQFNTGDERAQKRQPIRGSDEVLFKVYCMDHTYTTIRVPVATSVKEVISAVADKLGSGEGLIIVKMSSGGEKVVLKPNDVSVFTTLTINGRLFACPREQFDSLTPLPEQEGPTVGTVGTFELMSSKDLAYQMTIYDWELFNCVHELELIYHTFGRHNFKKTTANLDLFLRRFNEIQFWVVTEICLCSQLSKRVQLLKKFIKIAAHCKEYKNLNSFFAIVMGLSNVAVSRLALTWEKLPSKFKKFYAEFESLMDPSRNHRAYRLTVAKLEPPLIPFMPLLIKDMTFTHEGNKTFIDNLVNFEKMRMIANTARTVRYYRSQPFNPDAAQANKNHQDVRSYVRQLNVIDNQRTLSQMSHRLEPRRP
# Rap guanine nucleotide exchange factor 3 (Homo sapiens), sequence (O95398 whole entry, looked up): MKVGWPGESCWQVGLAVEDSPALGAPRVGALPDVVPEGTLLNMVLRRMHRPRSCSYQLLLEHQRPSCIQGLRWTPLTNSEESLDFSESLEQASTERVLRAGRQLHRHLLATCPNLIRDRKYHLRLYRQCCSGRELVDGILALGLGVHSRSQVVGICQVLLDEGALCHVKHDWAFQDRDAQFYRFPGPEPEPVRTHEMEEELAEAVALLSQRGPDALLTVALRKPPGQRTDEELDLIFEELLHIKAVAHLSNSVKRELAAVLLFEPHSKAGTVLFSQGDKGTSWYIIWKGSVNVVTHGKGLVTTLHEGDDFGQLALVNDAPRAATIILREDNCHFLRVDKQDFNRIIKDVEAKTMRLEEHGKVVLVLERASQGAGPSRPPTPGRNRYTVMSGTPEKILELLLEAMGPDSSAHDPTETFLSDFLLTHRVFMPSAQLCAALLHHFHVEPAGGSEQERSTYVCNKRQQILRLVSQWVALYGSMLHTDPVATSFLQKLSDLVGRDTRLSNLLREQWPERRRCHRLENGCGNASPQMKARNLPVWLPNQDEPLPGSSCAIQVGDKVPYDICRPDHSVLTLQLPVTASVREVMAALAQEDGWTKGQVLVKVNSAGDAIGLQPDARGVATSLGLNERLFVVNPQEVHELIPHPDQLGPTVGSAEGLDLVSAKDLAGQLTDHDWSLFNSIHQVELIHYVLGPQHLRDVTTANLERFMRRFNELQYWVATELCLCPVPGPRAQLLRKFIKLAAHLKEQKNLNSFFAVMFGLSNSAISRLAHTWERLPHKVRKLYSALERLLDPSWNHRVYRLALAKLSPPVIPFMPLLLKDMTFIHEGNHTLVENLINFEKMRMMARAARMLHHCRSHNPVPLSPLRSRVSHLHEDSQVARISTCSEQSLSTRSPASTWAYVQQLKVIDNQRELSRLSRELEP
# Nuclear receptor subfamily 1 group I member 3 (Homo sapiens), sequence (Q14994 whole entry, looked up): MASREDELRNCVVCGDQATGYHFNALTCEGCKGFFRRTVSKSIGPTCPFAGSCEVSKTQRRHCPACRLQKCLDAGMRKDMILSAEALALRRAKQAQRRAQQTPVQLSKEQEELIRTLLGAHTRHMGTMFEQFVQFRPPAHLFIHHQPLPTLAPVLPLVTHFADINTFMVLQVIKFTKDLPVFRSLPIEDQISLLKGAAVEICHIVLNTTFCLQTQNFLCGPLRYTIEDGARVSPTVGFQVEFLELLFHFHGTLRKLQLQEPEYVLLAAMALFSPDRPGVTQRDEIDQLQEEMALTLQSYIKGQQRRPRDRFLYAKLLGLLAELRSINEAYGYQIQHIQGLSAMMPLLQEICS
smiles,measurement,setting,value
O=C1CSC(=O)N1C(CCc1ccncc1)COc1ccc(-c2cccc([N+](=O)[O-])c2)cc1 (stereo not given),Potency,[1],17.2 µM (active)
same,Potency,[2],7.69 µM (active)
CC(C)(C)c1nc(-c2cccc(NS(=O)(=O)c3c(F)cccc3F)c2F)c(-c2ccnc(N)n2)s1,Potency,[1],inactive
same,Potency,[2],inactive
same,Potency,[3],inactive
same,outcome,[4],inactive
same,outcome,[5],inactive
same,Potency,[6],inactive
same,Potency,[7],28.2 µM (active)
O=C(/C=C/c1ccc(O)c(O)c1)OC(Cc1ccc(O)c(O)c1)C(=O)O (stereo not given),Potency,[1],inactive
same,Potency,[2],inactive
same,Potency,[8],inactive
COc1cc2c(c(OC)c1OC)-c1ccc(OC)c(=O)cc1C(N)CC2 (stereo not given),Potency,[1],inactive
same,Potency,[2],0.178 µM (active)
COc1c2ccoc2c(OCC=C(C)C)c2oc(=O)ccc12,Potency,[1],inactive
same,Potency,[2],inactive
COc1cc(C(C)C)c(Oc2cnc(NC(CO)CO)nc2N)cc1I,Potency,[1],inactive
same,Potency,[2],inactive
same,Potency,[6],inactive
same,Potency,[7],inactive
C[C@@H](N)c1ccc(C(=O)Nc2ccnc3[nH]ccc23)cc1,Potency,[1],inactive
same,Potency,[2],inactive
same,"activity change, negative = inhibition",[7],-95.9%
CCC[C@H]1NC(=O)[C@H](C)N(C)C(=O)C(C)(C)C(=O)C(C)NC(=O)[C@H](Cc2ccc(OC)cc2)N(C)C(=O)[C@H](C(C)C)N(C)C(=O)CNC(=O)[C@H](CC(C)C)N(C)C(=O)CNC(=O)[C@H]([C@@H](C)CC)OC(=O)[C@H]1C (stereo not given in full),Potency,[1],inactive
same,Potency,[2],inactive
CN[C@@H](C)[C@H]1[C@H](O)C[C@@]2(C)[C@@H]3CC[C@H]4C(C)(C)[C@@H](NC)CC[C@@]45C[C@@]35CC[C@]12C,Potency,[1],inactive
same,Potency,[2],inactive
same,Potency,[9],inactive
CN(C)c1nc2c(Br)c(Br)c(Br)c(Br)c2[nH]1,outcome,[10],inactive
same,outcome,[11],inactive
same,Potency,[12],inactive
same,outcome,[13],inactive
same,Potency,[1],inactive
same,Potency,[2],inactive
NC(=O)c1cnc(-c2ccc(C3(N)CCC3)cc2)c(-c2ccccc2)c1,Potency,[1],inactive
same,Potency,[2],inactive
same,Potency,[6],inactive
Nc1ccn([C@@H]2O[C@H](CO)[C@@H](O)[C@H]2O)c(=O)n1,Potency,[1],inactive
same,Potency,[2],inactive
same,outcome,[4],inactive
same,Potency,[14],inactive
same,outcome,[5],inactive
same,Potency,[6],inactive
same,"activity change, negative = inhibition",[7],-8.54%
C=C1C(=CC=C2CCC[C@]3(C)[C@@H]([C@H](C)CCCC(C)(C)O)CC[C@@H]23)C[C@@H](O)C[C@@H]1O,Potency,[1],inactive
same,Potency,[2],inactive
O=C1NC(=O)C(c2ccccc2[N+](=O)[O-])=C1Nc1ccc(O)c(Cl)c1,outcome,[10],inactive
same,outcome,[11],inactive
same,Potency,[12],inactive
same,outcome,[13],inactive
same,Potency,[1],inactive
same,Potency,[2],inactive
same,Potency,[6],inactive
COc1ccc2c3c1OC1C[C@@H](O)C=C[C@@]31CCN(C)C2 (stereo not given in full),"parasite growth, % of DMSO control",[15],89.5%
same,"parasite growth, % of control (lower = inhibition)",[16],65.2%
COc1cc2c(cc1OC)-c1c(OC)c(OC)cc3c1C(C2)N(C)CC3 (stereo not given),outcome,[17],inactive
same,outcome,[18],inactive
same,Potency,[19],inactive
same,outcome,[20],inactive
CC(C)C[C@@H]1NC(=O)[C@H](Cc2ccccc2)N(C)C(=O)[C@H](C)NC(=O)c2ccccc2NC(=O)[C@H](Cc2ccc(O)cc2)N(C)C1=O,Potency,[21],8.91 µM (active)
O=C(O)CO.[NH2-].[NH2-].[Pt+2],Potency,[21],inactive
same,Potency,[22],inactive
CC(C)Oc1ccc(C(=O)N[C@H](CNC(=O)CN(C)C)Cc2ccc(-c3cn4cccc([C@H](C)O)c4n3)cc2)cc1Cl,Potency,[21],1.93 µM (active)
same,Potency,[22],0.968 µM (active)
O=c1[nH]c(=O)n([C@H]2C[C@@H](O)[C@@H](CO)O2)cc1F,Potency,[21],5.44 µM (active)
same,Potency,[22],7.69 µM (active)
C[C@H]1[C@H](O)O[C@@H]2O[C@@]3(C)CC[C@@H]4[C@H](C)CC[C@@H]1[C@@]24OO3,Potency,[21],10 µM (active)
same,Potency,[22],15.8 µM (active)
O=C(c1ccc(F)c(F)c1Nc1ccc(I)cc1F)N1CC(O)([C@H]2CCCCN2)C1,Potency,[21],8.63 µM (active)
same,Potency,[22],3.06 µM (active)
Cc1cnc(Nc2ccc(N3CCN(C)CC3)cc2)nc1Nc1cccc(S(=O)(=O)NC(C)(C)C)c1,Potency,[21],3.85 µM (active)
same,Potency,[22],30.6 µM (active)
same,Potency,[2],30.6 µM (active)
Clc1ccc(C2(c3ccc(-c4cn[nH]c4)cc3)CCNCC2)cc1,Potency,[21],5.44 µM (active)
same,Potency,[22],5.44 µM (active)
C=C1CCC2[C@](C)(CO)[C@H](O)CC[C@@]2(C)[C@@H]1/C=C/C1=CCOC1=O (stereo not given in full),Potency,[21],inactive
same,Potency,[22],inactive
O=C1NC(=O)[C@@H](c2cn3c4c(cccc24)CCC3)[C@H]1c1c[nH]c2ccccc12,Potency,[21],2.17 µM (active)
same,Potency,[22],4.32 µM (active)
O=C1NC2C(=CC(O)C(O)C2O)c2cc3c(cc21)OCO3 (stereo not given),Potency,[21],0.199 µM (active)
same,Potency,[22],0.282 µM (active)
CCN(CC)CCNC(=O)COc1ccc(Cl)cc1,Potency,[21],inactive
same,Potency,[22],inactive
CNC1CCC(N(Cc2cccc(-c3ccncc3)c2)C(=O)c2sc3c(F)ccc(F)c3c2Cl)CC1 (stereo not given),Potency,[21],7.69 µM (active)
same,Potency,[22],5.44 µM (active)
CC(=O)OCC(=O)[C@@]12N=C(C)O[C@H]1C[C@H]1[C@@H]3CCC4=CC(=O)C=C[C@]4(C)[C@@H]3[C@@H](O)C[C@@]12C,Potency,[21],inactive
same,Potency,[22],inactive
CC(O)(C#Cc1ccc2c(c1)N(c1nc(N)ncc1Cl)CC2)c1nccs1 (stereo not given),Potency,[21],21.7 µM (active)
same,Potency,[22],17.2 µM (active)
same,Potency,[2],inactive
